Experimental findings from PubChem BioAssay AID1345085 (National Center for Advancing Translational Sciences (NCATS), 2018) are described below.

Results filed as inconclusive are left out. Unmarked numbers belong to inactive results. Active and inactive are the calls of the source. The call rests on the fitted dose curve; in most records, active means well fitted cell-killing curve with a large enough effect; inconclusive means small, poorly fitted or top-dose-only effect, or effect the other way; inactive means no such curve, though single readings can be large or run the other way.
On the % scale 0 is the no-effect control and ±100 the full control effect; potency means the concentration at half of the fitted maximal effect.

The assay relates to SKOV3. Briefly: Confirmatory qHTS for gynecologic anti-cancer compounds from libraries of approved drugs and bioactive compounds. Further: nearly all actives have a fitted effect of over 55% in size. The note with it: gynecologic cancer cell panel viability, ATPlite luminescence, 48 h; series mostly up to 57.6 µM; activity change, negative = viability loss: at the top concentration. The method in brief:
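IC50 values derive from an ATPlite ATP-content luminescence assay following 48 h treatment at 37 C. Each compound ran as an 11-concentration, threefold series (57.5 uM to 0.977 nM); HEK 293T served as control line for selectivity index.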
In general terms: Quantitative high-throughput screening tests each substance at several concentrations.
Turning to `COc1cc(N2CCC(N3CCN(C)CC3)CC2)ccc1Nc1ncc(Cl)c(Nc2ccccc2S(=O)(=O)C(C)C)n1`, the Potency is 19.3 µM (active). For the molecule `CCCC(=O)O[C@]1(C(=O)CCl)[C@@H](C)C[C@H]2[C@@H]3CCC4=CC(=O)C=C[C@]4(C)[C@@]3(F)C(=O)C[C@@]21C`, the “activity change, negative = viability loss” value was -11.2%. In the case of `CCN[C@H]1C[C@H](C)S(=O)(=O)c2sc(S(N)(=O)=O)cc21`, the “activity change, negative = viability loss” value is -13.1%. Same read-out and setting: the same measure for `FC(F)(F)c1ccc(/C=C/c2nc(COc3ccc(CCCCn4ccnn4)cc3)co2)cc1`: -6.4%. Turning to `COc1cccc2c1C(=O)c1c(O)c3c(c(O)c1C2=O)C[C@@](O)(C(=O)CO)C[C@@H]3O[C@H]1C[C@H](N)[C@H](O)[C@H](C)O1`, the Potency is 0.432 µM (active). In the case of `CC(C)Nc1cc(-c2c[nH]c(C(=O)N[C@H](CO)c3cccc(Cl)c3)c2)c(Cl)cn1`, the “activity change, negative = viability loss” value was 31.2%.

Regarding `COc1cc(Nc2c(C#N)cnc3cc(OCCCN4CCN(C)CC4)c(OC)cc23)c(Cl)cc1Cl`, the Potency is 19.3 µM (active). `COc1cccc2cc(-c3nc(C4CCC(C(=O)O)CC4)n4ncnc(N)c34)[nH]c12` (stereo not drawn): the Potency was 1.09 µM (active). Consider `NS(=O)(=O)OC[C@@H]1C[C@@H](n2ccc3c(N[C@H]4CCc5ccccc54)ncnc32)C[C@@H]1O`, for which the “activity change, negative = viability loss” value was -8.5%. Same read-out and setting: the same measure for `COc1ccc(OC)c(-c2nnc3ccc(-c4ccc(OC)c(O[C@@H]5CCOC5)c4)nn23)c1`: -8.13%; for `CN1C2CCC1CC(OC(=O)[C@H](CO)c1ccccc1)C2` (stereo partly drawn): -7.8%; for `CC[C@H](CC#N)OC(=O)N[C@@H](C)c1cccc(NC(=O)Nc2ccc(-c3cnco3)c(OC)c2)c1`: -16.4%.

For the molecule `CC(=O)c1cnc2ccc(-c3cc(Cl)c(O)c(Cl)c3)nc2c1NC1CCC(CN(C)C)CC1` (stereo not drawn), the Potency was 0.498 µM (active).
